Compound activity (PubChem BioAssay)
A selection: hits, their analogues and other compounds. The true share with any hit is near 4.9%.
tim23-1 inh – growth inhibitors of tim23-1 mutant yeast | S. cerevisiae tim23-1 growth, BacTiter-Glo luminescence, 24 h | inhibition, % at 20 µM | 330,000 compounds, 1.3% hits | AID 463212;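 active = growth inhibition of the mutant yeast at or above 50%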;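 note: temperature-sensitive mutant grown at 25 °C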
TIM10 inh – TIM10 yeast growth inhibition; inhibition, % at 10 µM; S. cerevisiae TIM10 strain growth, BacTiter-Glo luminescence, 24 h; 330,000 compounds, 1.4% hits;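 active = inhibition of 40% or more at the single tested concentration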;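 note: wild-type TIM10 isogenic control strain grown at permissive 25 °C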
tim10-1 inh – tim10-1 yeast growth inhibition | inhibition, % at 20 µM | S. cerevisiae tim10-1 ts strain growth, BacTiter-Glo, 24 h | 330,000 compounds, 2.2% hits;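 active = inhibition of at least 40%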;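 note: mutant grown at 25 °C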
NALP1 yeast inh – inhibitors of NALP1 inflammasome in yeast; S. cerevisiae NALP1/ASC/caspase-1 growth, X-gal OD620, 72 h; 280,000 compounds, 0.61% hits; inhibition, % at 10 µM; in the data active = inhibition mostly above about 24%, no sharp cut-off; inactive = mostly below about 32%
NALP3 yeast inh – inhibitors of NALP3 inflammasome in yeast. Yeast reconstituted NLRP3/ASC/caspase-1, beta-gal luminescence, 24 h. 330,000 compounds, 0.39% hits. inhibition, % at 10 µM;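 active = inhibition of 50% or more; inactive = inhibition below 50%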
SKKanGAS inh – blocks kanamycin growth of S. pyogenes SKKanGAS strain; BacTiter-Glo, 6 h; inhibition, % at 7.5 µM; 300,000 compounds, 1.3% hits; AID 1662;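 active = mean replicate score, as percent of positive control median, at least 50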;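 note: strain carries kanamycin resistance gene driven by streptokinase promoter and grows in 40 µg/ml kanamycin; loss of luminescence reflects streptokinase promoter inhibition or plain growth inhibition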
Of the large screens only hits and unclear results are named; the others gave an inactive call.

C=CCN(c1ccccc1)S(=O)(=O)c1cccc(C(=O)NCC(c2cccs2)N2CCOCC2)c1 (stereo unspecified)	none (no result: NALP1 yeast inh)
COc1ccc(OCC(=O)N/N=C/c2cccn2-c2cccc(C(=O)O)c2)cc1	none (no result: NALP1 yeast inh, SKKanGAS inh)
CSc1ncccc1C(=O)NCC(c1cccs1)N1CCOCC1 (stereo unspecified)	none (no result: NALP1 yeast inh)
Cc1ccc(-c2nnc(NC(=O)Cc3ccc(F)cc3)o2)c(C)c1	none
CC(=O)CSc1nc(-c2cccs2)c(C#N)c(=O)[nH]1	NALP1 yeast inh 36
CCn1cc(Cl)c(C(=O)N2N=C(c3ccc4ccccc4c3)CC2c2ccccc2O)n1 (stereo unspecified)	SKKanGAS inh 50
COc1cccc2sc(N(CCN(C)C)C(=O)/C=C/c3cccs3)nc12	none
O=C(Nc1ccc(S(=O)(=O)Nc2ncccn2)cc1)C12CC3CC(CC(Cl)(C3)C1)C2	none (no result: NALP1 yeast inh, SKKanGAS inh)
O=C(NNC(=O)C1CCN(c2ncccn2)CC1)c1ccc(F)cc1	none
O=C(CSc1nc(-c2ccc(F)cc2)nc2ccc(F)cc12)Nc1cccc(C(=O)O)c1	SKKanGAS inh 68
O=C(N/N=C/c1c(O)ccc2ccccc12)Nc1ccccc1	SKKanGAS inh 93 (no result: NALP1 yeast inh)
O=C(CSc1nc2ccccc2s1)Nn1cnnc1	NALP1 yeast inh 24
CC(C)OC(=O)c1cc2c(=O)[nH]c(C(Cl)(Cl)Cl)nc2o1	none
Cc1cccc(Cn2nc(-n3cccc3)c3c(C)cc(C)nc32)c1	SKKanGAS inh 55
Cc1ccc(C(=O)O/N=C(\c2ccccc2)c2ccncc2)cc1	none
CCOc1ccc(-n2c(-c3ccccc3)nnc2-c2ccccc2)cc1	none
COC(=O)c1ccc(C(=O)OC)c(NC(=O)CN(C)Cc2cccc(Cl)c2Cl)c1	SKKanGAS inh 69.1
COC(=O)C1=C(C)NC(=O)NC1c1ccco1 (stereo unspecified)	none
O=C(O)CCn1cc(/C=C\C(=O)c2ccc(Cl)cc2)c(-c2cccc(Br)c2)n1	SKKanGAS inh 79.2
Cc1cc(C)c2nc(SCCc3ccccc3)nc(C)c2c1	SKKanGAS inh 71.5
CCOc1ccccc1CN1CCCC(CNC(=O)Cc2ccc(OC)cc2)C1 (stereo unspecified)	none
CC12CCC(CC1)C(C)(C)O2	SKKanGAS inh 100.3 (no result: tim23-1 inh, TIM10 inh, tim10-1 inh, NALP1 yeast inh, NALP3 yeast inh)
Cc1cc(C)c(OCC(=O)Nc2ccc(N3CCOCC3)cc2)c(Br)c1	none
O=C(CSc1nc(-c2ccc(Cl)cc2)[nH]c(=O)n1)Nc1cccc(Cl)c1	SKKanGAS inh 58.5 (no result: NALP1 yeast inh)
CCOc1ccc(/C=C/c2c([N+](=O)[O-])c(=O)n(C)c(=O)n2C)cc1	none
O=C(Nc1nnc(C2=COCCO2)o1)c1cccc(F)c1	SKKanGAS inh 63
Cc1cccc(NC(=O)c2nc[nH]c2C(=O)N[C@@H](CC(C)C)C(=O)OCc2ccccc2)c1	SKKanGAS inh 92 (no result: NALP1 yeast inh)
COc1cc(NC(=O)COC(=O)CO/N=C(\C)c2ccc3c(c2)OCO3)cc(OC)c1OC	none (no result: NALP1 yeast inh)
Nc1ccc2nc(SCC(=O)N3CCOCC3)sc2c1	NALP1 yeast inh 40
CCCn1c(NC(=O)C2CCN(S(=O)(=O)c3cccs3)CC2)nc2ccccc21	SKKanGAS inh 51
CCOC(=O)C1CCCCN1Cc1ccc(F)cc1 (stereo unspecified)	NALP1 yeast inh 43
Cc1onc(-c2ccccc2)c1C(=O)NNC(=S)NC(=O)c1ccc2c(c1)OCO2	SKKanGAS inh 98
O=c1[nH]c(-c2ccccn2)nc2sc(-c3ccccc3)cc12	SKKanGAS inh 96 (no result: tim23-1 inh, TIM10 inh, tim10-1 inh, NALP3 yeast inh)
CC(=O)Nc1ccc(NC(=O)C(C)OC(=O)[C@@H]2CCCN2C(=O)c2cccs2)cc1 (stereo partly specified)	none (no result: NALP1 yeast inh, SKKanGAS inh)
Cc1nc(NS(=O)(=O)c2ccc(Cl)s2)c2c3c(sc2n1)CCCC3	SKKanGAS inh 63 (no result: NALP1 yeast inh)
CCC1CCCCN1C(=O)NC(=O)c1ccccc1 (stereo unspecified)	none
COc1ccc(CN(C)S(=O)(=O)c2nnc(NC(=O)c3ccccc3Br)s2)cc1	SKKanGAS inh 59
